PAX8 inh HTS: inhibitors of PAX8-driven TPO luciferase reporter, primary screen, RMG-I cells, single concentration; SteadyGlo, 24 h; inhibition, % at 12.6 µM; 360,000 tested, 1.2% active; AID 652154, 2013;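 active = mean replicate inhibition at least 60% with every replicate also reaching 60%; inconclusive = only one of the two criteria is met; inactive = mean below 60% and not all replicates reaching 60%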;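 also: luciferase light reporting Pax8 driven TPO promoter activity; plate controls were median of neutral control wells for no effect and mitoxantrone controls for full effect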
LGR2 antag: inhibitors of bursicon-induced LGR2 CRE-luciferase signal, primary screen, cell-based, HEK293, CRE-luciferase reporter, bursicon stimulation; Drosophila bursicon receptor LGR2 (rickets); bursicon-stimulated, 4 h; inhibition, % at 9.99 µM; 380,000 tested, 0.35% active; AID 720647, 2013;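 active = drop in luminescence signal, shown as inhibition above about 50% in the replicate tests, limit read from the data, passing the limit was not always enough; inconclusive = probably only some replicates passing the limit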;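 also: agonist challenge used bursicon conditioned medium at about half maximal strength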
Shn3 inh set2: reduction of Shn3 3'UTR firefly luciferase signal, primary screen, Schnurri-3 inhibitor project, cell-based, Clone20 osteoblasts, set 2. Clone20 osteoblast Shn3 3'UTR firefly luciferase, 24 h. inhibition, % at 12.5 µM. 360,000 tested, 0.52% active. AID 588674, 2011;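 active = mean inhibition of at least 75% with every replicate also reaching 75%; inconclusive = mean inhibition at least 75% but some replicate below; inactive = mean inhibition below 75%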;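 also: 0% = median of neutral control wells and 100% = pilot-screen positive control compound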
CF NFkB block: inhibitors of PAF-induced NF-kB signaling, primary screen, cell-based, GFP fluorescence, uHTS; KKLEB NF-kB-GFP reporter, GFP fluorescence overnight; inhibition, % at 5 µM; 360,000 tested, 0.86% active;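 active = at least 50% inhibition at 5 µM, scaled per plate between neutral and stimulator controls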;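 also: PAF is a Pseudomonas aeruginosa culture filtrate used as stimulus; plate controls were PAF-stimulated DMSO wells for no effect and unstimulated DMSO wells for full effect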
EWS-Fli block: EWS/Fli-driven NR0B1 reporter inhibitors, primary screen, A673 cells, NR0B1 luciferase, luminescence, MLPCN library; 350,000 tested, 0.67% active; viability-normalised; inhibition, % at 12.6 µM; AID 651661, 2012;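 active = mean inhibition of at least 50% after viability correction, with every replicate also passing that limit; inconclusive = mean reaches 50% but only one of two replicates passes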;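 also: firefly luciferase signal divided by Alamar Blue viability fluorescence both relative to DMSO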
KKLEB tox: cytotoxicity in KKLEB CF airway cells, primary screen, cytotoxicity control for CF NF-kB inhibitor project, cell-based, uHTS, fluorescence assay plates; 360,000 tested, 0.36% active; activity change (cytotoxicity), % at 5 µM; KKLEB CF airway cells viability, ATPlite luminescence, overnight; stronger effect = lower value; cells stimulated with P. aeruginosa culture filtrate;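 active = corrected activity change at or below -50% at 5 µM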
CF NFkB conf: inhibitors of PAF-induced NF-kB signaling, retest, confirmation, cell-based, GFP fluorescence, single concentration; shares compounds with CF NFkB block; KKLEB CF airway cells, overnight; inhibition, % at 5 µM; 1,300 tested, 64% active; in the data active = inhibition above about 40%;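 also: stimulus PAF is a Pseudomonas aeruginosa filtrate and not platelet activating factor; plate controls were DMSO wells with stimulus for no effect and unstimulated DMSO wells for full effect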
Numbers without * were called inactive; ? = inconclusive; . = no result given. Only some compounds are listed: those with a hit (about 2% of all), similar ones and a draw of the others.

SMILES | PAX8 inh HTS | LGR2 antag | Shn3 inh set2 | CF NFkB block | EWS-Fli block | KKLEB tox | CF NFkB conf
C[C@@H]1CN([C@@H](C)CO)C(=O)Cc2cc(NC(=O)CCN3CCOCC3)ccc2O[C@H]1CN(C)C | 2 | 1 | . | . | -6 | . | .
NS(=O)(=O)c1ccc(CCNc2nn3c(-c4cccc(OC(F)(F)F)c4)cnc3s2)cc1 | ? | 15 | 83 | 53* | 2 | -41 | 70*
C[n+]1c2n(c3ccccc31)N=C(c1ccc(Cl)cc1)CS2 | 29 | . | 15 | -13 | . | -4 | .
CCCCOC(=O)c1ccc(Nc2ncnc3nc[nH]c23)cc1 | -12 | -29 | -36 | 27 | -46 | -16 | .
Cc1c(NC(=O)c2cc(-c3cccs3)nc3ccccc23)c(=O)n(-c2ccccc2)n1C | 28 | 25 | -8 | 65* | 4 | -1 | 64*
C[C@H](CO)N1C[C@H](C)[C@@H](CN(C)Cc2ccc(Cl)c(Cl)c2)Oc2ccc(NC(=O)CCC(F)(F)F)cc2CC1=O | . | -1 | . | . | 7 | . | .
COc1ccccc1/C=C/C(=O)c1c2c(c(C)[nH]c1=O)CCCC2 | . | 56* | -31 | 54* | 15 | -5 | 51*
Oc1ccc(Br)cc1-c1nc2cnccn2c1NC1CCCCC1 | . | 19 | -9 | 35 | -5 | -24 | .
CCCN(C)C[C@@H]1Oc2cc(C#CCC(C)C)ccc2S(=O)(=O)N([C@H](C)CO)C[C@@H]1C | . | 1 | . | . | 13 | . | .
CC1=CC(=C2C(=O)c3ccccc3C2=O)C=C(C)N1C | . | -12 | -99 | -30 | . | 6 | .
CO[C@H]1CN(C)C(=O)c2ccc(NC(=O)NC(C)C)cc2OC[C@H](C)N(C(=O)CN(C)C)C[C@H]1C | -5 | -9 | . | . | 1 | . | .
CCCCC(=O)/C=C/n1c(=S)oc2ccccc21 | -51 | -64 | -47 | 90* | 17 | -36 | -143
O=C(Nc1ccc(Cl)cc1)N[C@@H]1CC[C@H](CCNS(=O)(=O)c2ccccc2F)O[C@H]1CO | 15 | -6 | . | . | 1 | . | .
CCC[C@@H](CN1CCC[C@H]1CN1C(N)=NC[C@@H]1Cc1ccccc1)N1C[C@@H]([C@H](C)CC)N(CCCC2CCCC2)C1=N | . | . | 93* | 23 | . | -19 | .
C[C@H](O)[C@@H]1CN2CCc3c([nH]c4ccc(-c5ccc6c(c5)OCO6)cc34)[C@@H]2C[C@@H]1N(C)C(=O)Nc1ccc(F)cc1 | 2 | 14 | 22 | 65* | 41 | -40 | 52*
C[C@H]1CCCCO[C@H](CN(C)Cc2ccc(C(=O)O)cc2)[C@@H](C)CN([C@@H](C)CO)C(=O)c2cc(NC(=O)CCC(F)(F)F)ccc2O1 | . | 0 | . | . | -7 | . | .
Cc1c(Cl)cccc1NC(=O)CSc1nc2ncc(Cl)cc2[nH]1 | -7 | 6 | 8 | 62* | . | -7 | 51*
Clc1ccc(CSc2nnc(-c3ccncc3)o2)cc1 | . | . | 2 | 70* | . | -5 | 62*
Cc1nc(C)c(-c2csc(Nc3cccc(O)c3)n2)s1 | -200 | -95 | -5 | -25 | -70 | 9 | .
CCC(C(=O)OCC(=O)C1(O)CCC2C3CCC4=CC(=O)CCC4(C)C3C(O)CC21C)C(C)C (centres undefined) | 3 | 46 | 42 | 56* | -1 | 5 | 10
COC(=O)c1ccc(C(=O)NN)cc1 | 22 | -3 | 0 | 0 | 3 | 9 | .
O=C(NC1CCCCC1)[C@H]1[C@H](CO)[C@H]2Cn3c(cccc3=O)[C@H]2N1CC1CCCC1 | . | 13 | . | . | -1 | . | .
COc1cccc(NC(=O)N[C@@H]2C=C[C@H](CC(=O)Nc3ccc(-c4ccccc4)cc3)O[C@H]2CO)c1 | . | 13 | . | . | . | . | .
C[C@H](CO)N1C[C@H](C)[C@H](CN(C)C(=O)C2CC2)OCc2cn(nn2)CCCC1=O | . | -10 | . | . | 1 | . | .
C[C@@H]1CN([C@@H](C)CO)C(=O)c2cc(NC(=O)Cc3ccccc3)ccc2O[C@@H](C)CCCCO[C@@H]1CN(C)S(=O)(=O)c1cn(C)cn1 | 6 | -11 | . | . | -6 | . | .
SMILES | PAX8 inh HTS | LGR2 antag | Shn3 inh set2 | CF NFkB block | EWS-Fli block | KKLEB tox | CF NFkB conf
COc1cc2nc(CN(C)Cc3ccc(Cl)cc3)[nH]c(=O)c2cc1OC | 7 | -7 | -4 | 11 | 3 | -2 | .
Cc1ncc(CO)c2c1Oc1nc(-c3ccccc3)nc(SCC(=O)N3CCOCC3)c1C2 | 24 | 1 | -6 | 14 | . | -15 | .
Cc1cc2c(c(=O)n1Cc1cccnc1)C(Cc1ccccc1)C(C#N)=C(N)O2 (centres undefined) | . | . | -2 | 58* | . | -13 | -35
CS(=O)(=O)Nc1ccccc1C(=O)OCC(=O)NCc1cccs1 | 6 | 4 | 1 | 51* | -3 | -14 | 7
CC(C)c1ccccc1NC(=O)COC(=O)c1c2c(nc3ccccc13)CCN(Cc1ccccc1)C2 | 32 | 19 | 17 | 75* | 20 | -17 | 73*
Cc1ccccc1-c1cnc2c(c1)C(=O)N([C@@H](C)CO)C[C@H](C)[C@H](CN(C)C(=O)CC1CC1)O2 | -6 | -27 | . | . | -9 | . | .
COCC(=O)N1C[C@@H]2[C@H](c3ccccc31)[C@H](CO)N2C(=O)C1CC1 | -11 | 27 | . | . | -2 | . | .
COc1ccc(N=C2C(=S)N(c3ccc(OC)cc3)C(=NS(=O)(=O)c3ccccc3)N2c2ccccc2)cc1 | -104 | 19 | -35 | -13 | -31 | 10 | .
COc1ccc(NC(=O)c2cc(C)nc3ccccc23)cc1S(=O)(=O)N1CCOCC1 | -12 | 40 | -5 | 11 | -4 | -6 | .
COc1ccc(S(=O)(=O)Nc2ccc3c(c2)C(=O)N([C@@H](C)CO)C[C@H](C)[C@@H](CN(C)C(=O)c2ccncc2)OCCCC[C@H](C)O3)cc1 | -2 | -2 | . | . | -5 | . | .
O=[N+]([O-])c1ccc2nc(SCc3cn4ccccc4n3)[nH]c2c1 | 102* | -9 | 3 | -19 | -66 | 6 | .
C[C@@H]1CCCCO[C@@H](CN(C)CC2CCCCC2)[C@H](C)CN([C@@H](C)CO)C(=O)c2cc(NS(=O)(=O)c3ccc(Cl)cc3)ccc2O1 | 12 | 5 | . | . | 8 | . | .
O=c1cc(-c2ccccc2Cl)oc2c([N+](=O)[O-])c(O)cc(O)c12 | -100 | 70* | -3 | 94* | -13 | 14 | 110*
O=[N+]([O-])c1cccc(NC(=S)Nc2nc(-c3ccccc3Cl)cs2)c1 | 34 | 22 | 26 | 50* | 7 | -17 | 67*
COc1cc(-c2cc(C(=O)Nc3ccc(S(=O)(=O)NCc4ccco4)cc3)c3ccccc3n2)cc(OC)c1OC | 39 | 24 | -1 | 64* | . | 8 | 98*
COCCNc1nnc(Cc2ccc(Cl)cc2)c(=O)[nH]1 | -12 | -5 | 18 | -7 | 0 | 4 | .
COc1cccc(NC(=O)Nc2nnc(CC(=O)Nc3ccccc3)s2)c1 | -15 | -1 | -4 | 57* | -16 | -3 | 72*

Compound activity as filed in PubChem BioAssay.
